Assay outcomes: PubChem, several laboratories
ALR H2O2 inh: blocks human ALR sulfhydryl oxidase activity; inhibition, % (test concentration not listed); P55789; purified ALR, DTT oxidation, H2O2 HRP-luminol luminescence; AID 485317; 290,000 compounds, 3.8% hits;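 active = mean replicate inhibition above about 79%, with every replicate also reaching it, limit read from the data; inconclusive = only one of the two criteria met; inactive = mean below limit and not every replicate reaching it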
Yeast superoxide: yeast age-related superoxide inhibition as caloric restriction mimetic | S. cerevisiae aged cells, superoxide DHE fluorescence; hits give low values | superoxide response (% of plate mean), % at 10 µM | 330,000 compounds, 0.18% hits;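 active = superoxide response under a set limit, about three screen SD below normal, cut at about 65% in these data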;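 note: yeast aged for seven days with compound at 30 °C before DHE staining; 100% = average MFI of all compound-treated wells on the plate with controls excluded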
A3A deaminase: blocks human APOBEC3A ssDNA deamination. P31941. recombinant A3A, FAM/TAMRA ssDNA deamination fluorescence. inhibition, % at 20 µM. 330,000 compounds, 0.41% hits. AID 493011;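 active = at least 40% inhibition at 20 µM here, with at most 30% in a related deaminase screen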;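 note: plate controls were A3A with DMSO for no effect and wells lacking A3A enzyme for full effect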
Target sequence (P31941 whole entry, looked up): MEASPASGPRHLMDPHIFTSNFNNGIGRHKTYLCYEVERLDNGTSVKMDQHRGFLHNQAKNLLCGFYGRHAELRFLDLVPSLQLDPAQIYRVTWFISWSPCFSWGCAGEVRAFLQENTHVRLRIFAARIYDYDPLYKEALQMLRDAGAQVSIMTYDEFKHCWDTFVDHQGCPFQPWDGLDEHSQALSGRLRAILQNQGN
APOBEC3G inh: inhibitors of human APOBEC3G DNA deaminase | Q9HC16 | recombinant A3G, ssDNA deamination FAM/TAMRA fluorescence | inhibition, % at 20 µM | 330,000 compounds, 0.28% hits | AID 493012;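 active = inhibition of at least 40% at 20 µM, with no more than 30% in the related APOBEC3A deaminase screen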;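 note: plate controls were DMSO wells with A3G for no effect and wells lacking A3G enzyme for full effect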
Target sequence (Q9HC16 whole entry, looked up): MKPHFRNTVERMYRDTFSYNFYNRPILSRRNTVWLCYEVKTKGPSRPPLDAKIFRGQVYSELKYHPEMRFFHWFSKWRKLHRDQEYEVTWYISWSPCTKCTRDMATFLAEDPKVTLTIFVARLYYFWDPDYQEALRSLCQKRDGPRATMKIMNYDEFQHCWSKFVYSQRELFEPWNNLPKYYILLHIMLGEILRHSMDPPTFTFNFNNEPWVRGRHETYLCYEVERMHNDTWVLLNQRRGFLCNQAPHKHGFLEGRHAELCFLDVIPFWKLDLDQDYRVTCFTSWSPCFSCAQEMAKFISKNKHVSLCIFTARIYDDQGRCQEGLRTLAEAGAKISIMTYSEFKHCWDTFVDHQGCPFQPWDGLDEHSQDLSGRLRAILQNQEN
PfM18AAP inh-1: PfM18AAP enzyme inhibition; inhibition, % at 7.35 µM; recombinant PfM18AAP, H-Glu-NHMec fluorogenic cleavage; 290,000 compounds, 1.2% hits;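 active = inhibition above the campaign mean inhibition over all tested compounds plus 3 SD, cut at about 28% in these data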;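 note: 0% = plate median of test compound wells and 100% = 2 mM ZnCl2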
CendR NRP1 mod: modulators of CendR peptide binding to human neuropilin-1. O14786. FAM-RPARPAR peptide binding to NRP-1, fluorescence polarization. inhibition, % at 25 µM. 360,000 compounds, 0.85% hits. AID 602438;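 active = inhibition or corrected inhibition above about 18%, plus a signal ratio from 0.5 to 1.5, limit read from the data, passing the limit was not always enough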
PfM18AAP inh-2: confirmation of Plasmodium falciparum M18 aspartyl aminopeptidase inhibitors; shares compounds with PfM18AAP inh-1; recombinant PfM18AAP, H-Glu-NHMec fluorogenic cleavage; inhibition, % at 7.35 µM; 2,400 compounds, 28% hits; AID 2170;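 active = mean inhibition over replicate wells above the hit cutoff set for the earlier primary screen, cut at about 29% in these data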;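 note: 0% = median of test compound wells and 100% = 2 mM ZnCl2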
CTSL1 counter: counter-screen for PFM18AAP inhibitors: confirmation of human cathepsin L inhibitors; inhibition, % at 5.96 µM; purified cathepsin L1, Z-Leu-Arg-MCA fluorescence; shares compounds with PfM18AAP inh-1; AID 2178; 2,400 tested, under 10 active;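 active = average inhibition across replicates above the hit cutoff set in the earlier primary screen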;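 note: 0% = median of test compound wells and 100% = Z-Phe-Ala-diazomethylketone 1 µM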
The depositor's hits bear a star; u = inconclusive; x = not tested or not shown. This is a sample that favours compounds with a hit; in the whole collection about 5.2% have one here.

SMILES	ALR H2O2 inh	Yeast superoxide	A3A deaminase	APOBEC3G inh	PfM18AAP inh-1	CendR NRP1 mod	PfM18AAP inh-2	CTSL1 counter
Cc1cccc(Nc2nc(-c3ccc(F)c(C)c3)cs2)n1	-1.2	69.0	1.3	-3.3	-9.0	1.3	x	x
c1ccc(CO/N=C(\c2ccc(C3CC3)nc2)C2CC2)cc1	-2.2	82.7	-3.0	-5.3	-2.4	4.2	x	x
Cc1c(NC(=O)CSc2nnc(-c3ccncc3)n2C)c(=O)n(-c2ccccc2)n1C	x	x	x	x	x	-5.1	x	x
FC(F)(F)C12CC(c3ccccc3)=NCCN1CCN2 (stereo not drawn)	-4.8	106.3	-3.7	-8.0	-4.4	-8.5	x	x
O=C(Nc1ccc(Br)cc1Cl)Nn1cnnc1	x	100.4	-2.8	-2.9	74.9*	-0.3	78.1*	-0.2
CCOC(=O)C1=C(C)C2C3C(=O)N(c4cc(C)ccc4C)C(=O)C3C1(C)C1C(=O)N(c3cc(C)ccc3C)C(=O)C21 (stereo not drawn)	-14.0	104.1	2.4	-0.5	3.0	-6.3	x	x
Cc1cc(SCC(=O)c2ccc(O)c(O)c2)nc2ccccc12	99.6*	101.2	-1.5	1.3	46.3*	-65.4	21.2	2.9
COc1cccc(/C=N/N2C(=O)CSC2=S)c1O	97.8*	106.2	-2.8	-1.5	32.0*	-34.2	26.0	0.3
Clc1ccc(-c2cnc3ccccc3n2)cc1	-5.5	101.7	1.1	-4.2	1.7	-9.4	x	x
Cc1c(Cc2ccccc2)c(=O)oc2c(O)c(O)ccc12	x	x	-5.3	-6.8	47.0*	-48.8	23.4	7.7
CC(C)Oc1ccc(C2C(C#N)=C(N)Oc3c2oc(CO)cc3=O)cc1 (stereo not drawn)	6.4	116.9	-0.5	-0.9	8.2	-5.6	x	x
CCOC(=O)C1CCCN(S(=O)(=O)c2ccc(Br)s2)C1 (stereo not drawn)	-6.4	79.9	2.3	1.7	0.8	-5.9	x	x
COc1cc(CNc2ccc(CNc3ncn[nH]3)cc2)ccc1OCC(=O)NC(C)(C)C	-2.6	97.0	-1.5	-6.8	46.9*	6.4	-34.5	-7.6
O=C(CCC(=O)N1CCN(c2ccc(O)cc2)CC1)c1ccc(Br)cc1	40.8	99.5	-2.5	12.2	42.2*	x	-19.3	2.4
O=C(/C=C/c1ccc(O)c(O)c1)c1ccccc1O	99.5*	105.7	-4.8	3.8	72.4*	19.0	61.0*	3.4
OCCN1CCN(c2ncnc3c2ncn3[C@H]2CN(Cc3ccccc3)C[C@@H](CO)O2)CC1	x	x	x	x	x	-5.2	x	x
O=C(COc1ccc2ccccc2c1)N1CCCC1	-25.6	98.0	-1.2	-4.3	0.7	-3.5	x	x
O=[n+]1cc(-c2cccc3ccccc23)n([O-])c2c1CCC2	-11.9	101.9	0.5	-4.3	8.7	0.6	x	x
O=C(CN1CCN(S(=O)(=O)c2ccc(F)cc2)CC1)c1ccc(O)c(O)c1	x	91.8	-7.4	24.4	73.0*	-16.4	33.9*	3.6
CCSC(=O)NC1CCCCC1	8.5	104.0	1.1	-2.5	0.8	-0.2	x	x
Nc1cc2c(cc1Br)[nH]c(=O)c1ccccc12	x	x	x	x	x	16.8	x	x
CC(=O)c1cc(CN2CCCCC2)cc(OC(C)C)c1	-2.0	89.9	0.7	-2.4	0.9	-4.0	x	x
CN(C)S(=O)(=O)c1ccc(C(=O)NCCN2C(=O)S/C(=C\c3cccnc3)C2=O)cc1	-4.5	103.3	3.9	-1.9	7.8	-12.2	x	x
Cc1ccccc1NC(=S)Nn1cnnc1	6.7	94.3	-1.6	5.1	72.8*	-0.9	52.1*	3.8
CC(=O)c1ccc2c(c1)C1C=CCC1C(c1ccc(S(=O)(=O)N3CCOCC3)cc1)N2 (stereo not drawn)	-14.0	94.0	x	x	0.8	11.6	x	x
SMILES	ALR H2O2 inh	Yeast superoxide	A3A deaminase	APOBEC3G inh	PfM18AAP inh-1	CendR NRP1 mod	PfM18AAP inh-2	CTSL1 counter
CC(=O)Nc1nonc1-n1nnc(C(=O)NCc2ccccc2)c1C	-2.0	86.6	3.7	1.4	2.5	-2.4	x	x
Cn1c(=O)c2c([nH]c(OCc3ccc(Cl)cc3Cl)[n+]2Cc2ccc(F)cc2)n(C)c1=O	-3.2	99.2	-3.1	-4.0	-1.4	-0.8	x	x
Cc1c(Cl)cccc1N1C(=O)CC(N(O)c2ccccc2)C1=O (stereo not drawn)	52.1	93.1	-5.8	-5.0	33.4*	-1.2	-7.9	-0.1
COCCn1c(=S)[nH]c2ccc(N(C)C)cc2c1=O	97.5*	111.4	-4.6	-5.1	40.1*	4.8	-3.0	1.6
Cc1c(NC(=O)Cn2nc(C(=O)O)c3ccccc3c2=O)c(=O)n(-c2ccccc2)n1C	11.0	87.7	2.7	-4.9	-1.4	15.4	x	x
C/C(=N/NS(=O)(=O)c1cccc([N+](=O)[O-])c1)c1ccncc1	-6.9	102.2	-5.2	-9.5	44.3*	10.6	4.0	-4.0
O=C(Nn1cnnc1)C1Cc2ccccc2CN1S(=O)(=O)c1ccc(F)cc1 (stereo not drawn)	0.0	91.6	1.8	-2.2	39.4*	-2.5	32.6*	-3.0
CCOC(=O)Cc1csc(SCC(=O)Nc2cc(C)ccc2OC)n1	1.5	93.1	1.4	-6.1	-3.1	6.5	x	x
S=C(Nc1cc(Cl)ccc1Cl)Nn1cnnc1	x	97.3	3.4	-3.0	81.0*	-2.7	76.8*	5.9
CN1OC[C@@H]2CN[C@H](c3cccc(-c4ccccc4)c3)C[C@@H]21	x	x	x	x	x	-2.7	x	x
COC(=O)CN(n1cnnc1)S(=O)(=O)c1ccccc1Cl	-5.9	96.5	-4.8	-7.5	87.0*	0.2	77.3*	-4.9
CCN(CCCNC(=O)C1CCN(S(=O)(=O)c2cnc[nH]2)CC1)c1cccc(C)c1	98.8*	91.4	-2.6	-1.0	51.1*	4.0	-33.5	-0.6
CC(C)(C)N=Cc1c(O)ccc2oc3c(c12)CCCC3	-36.9	83.0	-1.5	-7.8	32.9*	52.3	-18.4	3.5
Oc1ccccc1N=Cc1ccc[nH]1	30.9	81.2	-0.8	-0.7	35.5*	-9.5	17.5	-0.7
O=C(CSc1nnc2ccccn12)Nc1ccc2c(c1)OCO2	67.7	121.8	-0.7	-6.2	0.2	10.7	x	x
Cc1ccnc(Nc2nc(-c3ccc(O)c(O)c3)cs2)c1	98.3*	95.3	-5.1	6.6	62.3*	7.9	46.6*	-1.2
Cc1ccc(C(=O)Nc2nnc(CC(=O)N/N=C/c3ccncc3)s2)cc1	34.2	94.8	-4.7	-5.8	4.9	-51.9	x	x
NNc1ccc2nncn2n1	4.8	107.1	0.4	-2.6	39.8*	7.9	38.9*	-4.8
CNCc1ccc(OCc2ccccc2)c(OC)c1	-4.3	103.7	0.3	0.2	-6.0	-8.7	x	x
CCOC(=O)c1[nH]c2ccc(F)cc2c1NC(=O)c1ccccc1C(=O)O	65.6	103.5	-4.8	-8.0	33.3*	5.1	-34.1	3.0
C=CCN(CC=C)C(=O)COC(=O)c1ccc(Sc2ncn[nH]2)c([N+](=O)[O-])c1	x	117.2	4.4	-0.6	84.1*	13.0	80.5*	-0.7
CCOC(=O)NC(=O)COC(=O)c1ccc(Sc2ncn[nH]2)c([N+](=O)[O-])c1	-1.1	92.5	-6.1	-15.9	88.7*	-1.0	91.1*	-6.4
